Assay outcomes from PubChem.
Sa RN4220 lethal: growth inhibition of S. aureus RN4220, primary screen, OD600. 16 h. inhibition, % (test concentration not listed). 330,000 compounds, 0.33% hits. AID 1259311, 2017; in the data active = inhibition above about 85%;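 also: plate controls were untreated cells for no effect and reference antibiotic for full effect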
PfHsp40 yeast: rescue of yeast from PfHsp40 toxicity, primary screen, S. cerevisiae, ATP luminescence | S. cerevisiae expressing PfHsp40, growth rescue | growth rescue, % at 12.5 µM | 340,000 compounds, 0.68% hits | AID 504582, 2011; in the data active = growth rescue above about 28%, passing the limit was not always enough;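 also: yeast W303a lacking pdr1 and pdr3 grown in galactose medium; growth measured after three days at 30 °C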
PrP 5UTR inh: inhibition of PrP 5' UTR reporter expression | cell-based PrP 5' UTR mRNA reporter, plate reader | inhibition, % (test concentration not listed) | 340,000 compounds, 0.35% hits | AID 488862, 2010; in the data active = inhibition above about 52%; also: 0 = median of the neutral control wells
CCHF vOTU inh: CCHFV vOTU protease inhibitors, primary screen, biochemical, Pep-AMC substrate, fluorescence. inhibition, % at 11.5 µM. 370,000 compounds, 0.55% hits. AID 651958, 2012; in the data active = inhibition above about 30%; also: 0% = vehicle wells with enzyme and 100% = no enzyme wells
PrPC TRFRET: inhibitors of human cell surface prion protein PrPC, primary screen, cell-based, TR-FRET; Major prion protein (Homo sapiens), P04156; TR-FRET read-out; inhibition, % at 13.8 µM; 370,000 compounds, 0.43% hits; in the data active = inhibition above about 24%; also: 0% = median of the test wells and 100% = reference compound wells
ugtP null kill: growth inhibition of ugtP-null S. aureus, primary screen, RN4220 ugtP deletion, OD600; 16 h; growth inhibition, % (no concentration beside the values); 330,000 compounds, 0.54% hits; in the data active = growth inhibition above about 68%;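 also: plate controls were untreated wells for no effect and antibiotic for full effect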
* hit, by the source's call; u = inconclusive; x = no result given. Hits are enriched below; roughly 2.1% of the tested compounds scored in any of these assays.

SMILES	Sa RN4220 lethal	PfHsp40 yeast	PrP 5UTR inh	CCHF vOTU inh	PrPC TRFRET	ugtP null kill
CC(=NNC(=O)c1ccc(O)cc1)c1cccc(NC(=O)c2ccc(Cl)cc2)c1	1	x	x	x	x	5
Cc1ccc(C)c(NC(=S)NNC(=O)c2csc3c2CCC(C)C3)c1 (stereo unspecified)	-9	62*	x	-9	-6	-17
COC(=O)c1ccc(-c2noc(CN3CCCC(CNC(C)=O)C3)n2)cc1 (stereo unspecified)	5	-1	58*	6	3	3
CCCCCCSc1ccc(C2N[C@@](C)(C(=O)OC)C3C(=O)N(CC)C(=O)C23)cc1 (stereo partly specified)	9	x	x	x	x	18
Cc1cc(C)c2nc(NNC(=O)c3ccc(S(=O)(=O)N4CC(C)CC(C)C4)cc3)sc2c1 (stereo unspecified)	16	u	4	16	1	-16
CC(C)C1C=C(C(=O)O)OC(OCCCCO)C1 (stereo unspecified)	2	x	x	x	x	-2
CCN(CC)C1CC(=O)N(c2cccc(Cl)c2)C1=O (stereo unspecified)	5	79*	-8	-11	-2	16
O=c1c2ccccc2[nH]c2ccccc12	0	0	-8	-157	-7	10
O=C(CN1CCOCC1)c1ccc(Br)cc1	0	x	-5	2	19	15
O=C(NCc1ccccc1)c1ccccc1Br	1	-1	-10	-2	-8	-8
CN(C)c1ccc(-c2cc(O)c3ncccc3c2)cc1	x	0	-13	9	-17	x
CC(=NNC(=S)N1CC2CCC(CC2)C1)c1nccs1	x	126*	12	4	-9	x
COc1cccc(OC)c1C(=O)NC(C)C12CC3CC(CC(C3)C1)C2 (stereo unspecified)	15	84*	-14	11	8	70
COc1ccc(N(C(C)C(=O)NN=Cc2ccc(OC(C)C)cc2)S(C)(=O)=O)cc1 (stereo unspecified)	3	x	x	x	x	3
CC(C)NS(=O)(=O)c1ccc(Oc2ncc(C(F)(F)F)cc2Cl)cc1	4	0	-18	14	10	-4
O=C(/C=C1\C(=O)Nc2ccccc21)/C=C1\C(=O)Nc2ccccc21	15	0	-8	-2	-4	-2
Cc1cc(C)cc(NS(=O)(=O)c2ccc(-c3cnc(C4CC4)o3)cc2)c1	8	0	67*	17	18	-4
CC(=O)Nc1cccc(C(C)=NNC(=O)c2ccc(Cn3nc([N+](=O)[O-])c(Cl)c3C)o2)c1	6	x	x	x	x	5
O=S(=O)(NC1CC2CCC1C2)c1ccc(Br)cc1 (stereo unspecified)	-2	67*	-1	-10	18	-6
Nc1ccc2nc3c(=O)n(CCc4ccccc4)c(=O)[nH]c3nc2c1	0	x	x	6	-12	7
O=C(O)/C(=C\c1ccc(-c2ccc(F)cc2)o1)c1ccccc1	6	37*	-7	8	-7	10
O=C(CN1CCCCCC1)NN=Cc1cccs1	10	x	x	x	x	9
COC1=C(c2ccccc2)C(=O)c2ccccc2C1=O	57	224*	-30	22	-24	57
CCOc1ccc2nc(NC(=S)N(C)C)sc2c1	-1	122*	-40	7	0	-2
O=C(NC(Cc1ccccc1)C(=O)OCc1ccccc1)c1nc[nH]c1C(=O)NC(Cc1ccccc1)C(=O)OCc1ccccc1 (stereo unspecified)	3	x	x	x	x	-13
SMILES	Sa RN4220 lethal	PfHsp40 yeast	PrP 5UTR inh	CCHF vOTU inh	PrPC TRFRET	ugtP null kill
CCc1cc(C(=O)Nc2nc(-c3ccccn3)cs2)sc1C	20	365*	-4	-2	1	2
Cc1cccc(N2CCc3c2nc2ccc(Br)cc2c3N)c1	99*	2	-28	-16	0	100*
Cc1cccc(NC2=Nc3ccccc3N3C2=Nc2c(c(C)nn2-c2ccccc2)C3c2ccc(O)c(O)c2)c1 (stereo unspecified)	47	4	-11	23	6	97*
CCCCCC(=O)NC(=S)Nc1ccc(N2CCOCC2)cc1	1	2	-20	1	4	91*
O=C(c1ccc(S(=O)(=O)N2CCCCC2)cc1)N1CCc2ccccc2C1	18	0	-2	-15	2	4
COc1ccc(-c2c(-c3ccccc3OC)oc3ccccc23)cc1F	-5	1	-21	3	-1	89*
O=S(=O)(c1cccc(C(F)(F)F)c1)N1CCC(CO)(CCCc2ccccc2)CC1	8	55*	-29	21	2	-20
Nc1ccc(CNC(=O)c2cc3cc(Cl)ccc3nc2N)cc1	x	x	x	-1	11	x
CCC(=O)NN=c1sc2ccccc2n1C	4	x	x	x	x	6
Cc1cc(C(C)(C)CC(C)(C)C)ccc1OCCOCC[N+](C)(C)Cc1ccccc1	101*	u	-26	19	6	100*
Cc1ccc(Nc2cc(C)nn2-c2nc(C)cc(C)n2)cc1	7	u	-11	22	14	-9
O=C(NC(=S)NC1CCS(=O)(=O)C1)c1ccccc1 (stereo unspecified)	2	-1	-43	12	-1	3
COc1ccc(/C=C/c2nc3ccccc3c(=O)n2-c2cccc(C(=O)O)c2)cc1	92*	0	-8	7	-5	84
NC(N)=NN=Cc1ccc(OCc2ccc(Cl)cc2)cc1	100*	x	x	x	x	100*
CC(=O)Nc1ccc(C(C)=NNc2nc(Nc3cccc4ccccc34)nc(N3CCOCC3)n2)cc1	3	x	x	x	x	-9
O=C(NN=C/C(Br)=C\c1ccccc1)c1ccco1	-5	x	x	x	x	1
Cc1ccc(S(=O)(=O)n2ccc3c(OCCOCCSCC(NC(=O)OC(C)(C)C)C(=O)O)cccc32)cc1 (stereo unspecified)	20	1	-8	38*	-5	12
Cc1cc(C=NNC(=O)C(O)(c2ccccc2)c2ccccc2)c(C)n1-c1ccc(C(=O)O)cc1	3	x	x	x	x	4
O=[N+]([O-])c1ccc(NC(=S)NC(=NCS(=O)(=O)c2ccccc2)c2ccccc2)cc1	-11	x	x	x	x	-2
Cc1cccc(Nc2nc(N)c([N+](=O)[O-])c(N3CC(C)OC(C)C3)n2)c1 (stereo unspecified)	3	-1	-10	25	-16	9
C=CCN1C(=O)C(Cc2ccccc2)SC1=NN=Cc1cccs1 (stereo unspecified)	-3	x	x	x	x	7
CCC(C)Sc1cccc(-c2nc3ccccn3c2NCc2ccccc2)c1 (stereo unspecified)	0	219*	9	-6	5	11
Cc1cc(C)c2nc(NNC(=O)c3ccc(S(=O)(=O)N4CCCC(C)C4)cc3)sc2c1 (stereo unspecified)	22	97*	7	10	-1	-8
C=CS(=O)(=O)c1ccc(Oc2ccc(S(=O)(=O)C=C)cc2)cc1	1	-1	2	-12	64*	2
CC(C)C(C(=O)NCc1ccccc1)N(CC1CCCO1)C(=O)CNS(=O)(=O)c1ccccc1 (stereo unspecified)	-1	0	-5	2	5	5
Oc1c(CN2CCc3ccccc3C2)cc(Cl)c2cccnc12	4	282*	22	x	x	-3
